A549 tox-1 = Nrf2 qHTS screen for inhibitors: counterscreen for cytotoxicity; A549 ARE-Fluc cells, CellTiter-Fluor viability, 18-24 h; Potency, µM (highest dose often 46 µM), for inactives: at the highest dose activity change, negative = cytotoxicity, most hits filed as inhibitors; hit rate 0.16% among 390,000; AID 504648, 2011; further: potency means the concentration at half of the fitted maximal effect; on the % scale 0 is the no-effect control and ±100 the full control effect
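A549 ARE_Fluc cells in 5% FBS OPTI-MEM were exposed to compounds in concentration-response for 18-24 h at 37 deg C. Viability was read by CellTiter-Fluor fluorescence (Ex 405/Em 525) after 30 min, before the luciferase read.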
IL2 activator = qHTS of IL-2 Activators | IL-2 activation reporter assay, cell-based qHTS; stimulated with anti-CD3/CD4/CD28 beads; in transgenic mouse T cells | activation, % (series mostly up to about 46 µM) | hit rate 0.065% among 360,000 | AID 652025, 2013; in the data active means activation above about 50%; inconclusive means mostly about 30% to 49%; further: 0% is about no effect
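Unstimulated transgenic mouse T cells, 750 per well, received compound and, after 60 minutes, anti-CD3/anti-CD4 bead plus anti-CD28 stimulation. EGFP and DsRed were quantified after 18 hours.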
p53 reactivation = qHTS assay for re-activators of p53 using a Luc reporter. Potency, µM (titrated, usually from 92.2 µM), inactives show at the highest dose activity change, positive = activation, actives largely listed as activators. H1299 p53-A138V BP100-luciferase reporter, luminescence, 24 h. hit rate 0.063% among 320,000; further: potency means the concentration at half of the fitted maximal effect; % of control where 0% means no effect; nearly all actives have a fitted effect of over 45% in size
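p53-null H1299 cells stably carrying temperature-sensitive p53-A138V and a BP100-luciferase reporter were pinned with compounds (4-point, 1:5 series) and held 24 hrs at 37 deg C. Luminescence was read 10 min after detection reagent.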
BRCA1 expr act = qHTS Assay to Identify Small Molecule Activators of BRCA1 Expression; MCF7-BRCA1-FFLuc reporter, luminescence, 48 h; response scale: scaled: vehicle 0%, 10 µM genistein 100%; Potency, µM (titrated, usually from 46.1 µM), for inactives: at the top dose activation, most hits filed as activators; hit rate 1.1% among 380,000; AID 624202, 2012; further: potency means the concentration at half of the fitted maximal effect; nearly all actives have a fitted effect of over 80% in size
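Luminescence from a BRCA1-driven firefly luciferase in MCF7 cells was read after 48 h compound exposure at 37 C. Data normalized against DMSO and a 10microM genistein activation control, then curve-fitted across the titration.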
Nrf2 inh = Nrf2 qHTS screen for inhibitors; hit rate 2.1% among 360,000; A549 ARE-Fluc reporter, luciferase luminescence, 18-24 h; Potency, µM (highest dose often 46 µM), without a hit: top-dose activity change, negative = inhibition, usual class: inhibitors; further: potency means the concentration at half of the fitted maximal effect; on the % scale 0 is the no-effect control and ±100 the full control effect; nearly all actives have a fitted effect of over 60% in size
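Nrf2 activity is the BugLite luminescence, read 15 min after reagent at room temperature, following CellTiter-Fluor cytotoxicity readout (30 min, 37C). Compound titrations were applied for 18-24 h to 5000 A549 ARE_Fluc cells/well in 5% FBS OPTI-MEM.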
Nrf2 activator = qHTS of Nrf2 Activators; AREc32 ARE-luciferase reporter (MCF7-derived line), luminescence, 24 h; Potency, µM (top dose mostly 46.1 µM), for the others: top-dose activation, actives largely listed as activators; hit rate 0.31% among 410,000; AID 624171, 2012; further: potency means the concentration at half of the fitted maximal effect; % of control where 0% means no effect; nearly all actives have a fitted effect of over 65% in size
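Reporter line AREc32 (ARE-Fluc), seeded overnight in OPTI-MEM with 5% FBS; compound pin-transferred, 24 hr at 37 deg C, 5% CO2; luminescent read-out.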
FLuc enzyme inh = Nrf2 qHTS screen for inhibitors: Purified Fluc Biochemical Counterscreen for Hit Validation; shares compounds with Nrf2 inh; purified firefly luciferase, luminescence inhibition; Potency, µM (series often up to 57.5 µM), for the others: at the top dose activity change, negative = inhibition, hits mostly inhibitors; hit rate 4% among 1,400; AID 720522, 2013; further: potency means the concentration at half of the fitted maximal effect; on the % scale 0 is the no-effect control and ±100 the full control effect; nearly all actives have a fitted effect of over 65% in size
Target sequence (P08659 whole entry, looked up): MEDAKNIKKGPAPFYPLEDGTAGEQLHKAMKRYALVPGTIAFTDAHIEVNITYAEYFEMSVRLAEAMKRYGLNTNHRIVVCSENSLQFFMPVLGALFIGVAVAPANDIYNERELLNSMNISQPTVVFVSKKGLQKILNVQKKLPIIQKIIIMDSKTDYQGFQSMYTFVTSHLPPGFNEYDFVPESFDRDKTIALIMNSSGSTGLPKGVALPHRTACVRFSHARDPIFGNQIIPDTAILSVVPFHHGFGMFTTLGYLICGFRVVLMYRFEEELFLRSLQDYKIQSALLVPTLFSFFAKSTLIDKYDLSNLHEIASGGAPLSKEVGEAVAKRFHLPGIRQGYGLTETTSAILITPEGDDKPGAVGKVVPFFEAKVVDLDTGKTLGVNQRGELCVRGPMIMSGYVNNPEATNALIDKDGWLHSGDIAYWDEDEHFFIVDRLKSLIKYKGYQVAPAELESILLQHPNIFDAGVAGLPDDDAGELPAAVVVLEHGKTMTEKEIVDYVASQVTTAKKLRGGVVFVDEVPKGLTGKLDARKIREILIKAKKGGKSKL
A549 tox-2 = Nrf2 qHTS screen for inhibitors: A549 ARE-Fluc Cytotoxicity Counterscreen for Hit Validation | shares compounds with Nrf2 inh | A549 ARE-Fluc cells, cytotoxicity counterscreen | Potency, µM (series often up to 46.1 µM), for inactives: top-dose activity change, negative = cytotoxicity, usual class: inhibitors | hit rate 2% among 1,400 | AID 720523, 2013;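 further: potency means the concentration at half of the fitted maximal effect; cells exposed to compounds for 18 to 24 hours; on the % scale 0 is the no-effect control and ±100 the full control effect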
Nrf2 ARE inh = Nrf2 qHTS screen for inhibitors: Nrf2 A549 ARE-Fluc Confirmation Assay for Hit Validation. shares compounds with Nrf2 inh. Potency, µM (doses to about 46.1 µM), for inactives: at the highest dose activity change, negative = inhibition, actives largely listed as inhibitors. AID 720524, 2013. A549 ARE-firefly luciferase reporter, luminescence. hit rate 74% among 1,400; further: potency means the concentration at half of the fitted maximal effect; on the % scale 0 is the no-effect control and ±100 the full control effect; nearly all actives have a fitted effect of over 65% in size
Starred values were filed as active, the others as inactive; ? = inconclusive; . = no result given; ! = a repeat was not active; [ ] = remark or other dose. The list is not random: actives were taken first. Their share in the collection is about 3.2%. Unless noted, the call rests on the fitted dose curve; in most records, active means well fitted curve in the direction sought with a large enough effect; inconclusive means small, poorly fitted or top-dose-only effect, or another doubt; inactive means no such curve, though single readings can be large; an effect the other way counts as inactive or inconclusive.

SMILES | A549 tox-1 | IL2 activator | p53 reactivation | BRCA1 expr act | Nrf2 inh | Nrf2 activator | FLuc enzyme inh | A549 tox-2 | Nrf2 ARE inh
CN1C(C(=O)Nc2ccc(OC(F)(F)F)cc2)=CC(c2cccs2)=NS1(=O)=O | 1% | 0 | 13% | 2% | 3.7µM*! | 0% | -2% | -26% | .
CCCN1C(=O)C(NC(=O)c2ccccc2OC)(C(F)(F)F)C(C(=O)OC)=C1C (centres undefined) | 1% | . | . | . | -2% | 0% | . | . | .
C=C1C=C(C(F)F)n2ncc(C(=O)Nc3ccc(N(CC)CC)cc3)c2N1 | . | . | . | 3% | . | . | . | . | .
Oc1ccc(CCNc2ncnc3ccc(Cl)cc23)cc1 | -3% | 1 | . | -45% | 7.3µM* | 0% | -18% | -1% | 7.3µM*
C/C=C1\COC(C(=O)NC)(C(F)(F)F)C=C1C=C1CCCCC1 (centres undefined) | -1% | . | . | . | 9% | . | . | . | .
CCc1nnc(NC(=O)c2ccc(OCc3c(C)noc3C)c(OC)c2)s1 | 0% | -1 | -1% | -19% | 5.8µM* | 0% | 2% | 5% | 15%
Cc1ccnc(NC(=O)CCCOc2cc(=O)n(C)c3ccccc23)c1 | ? | -1 | ? | -56% | 4.1µM* | 0% | -12% | ? | 5.8µM*
CCN(CCN(C)Cl)/[N+]([O-])=N/Oc1ccc([N+](=O)[O-])cc1[N+](=O)[O-] | . | . | . | -6% | . | . | . | . | .
O=C(Nc1ccc(F)cc1F)N1CCCN(c2ccc([N+](=O)[O-])cn2)CC1 | -18% | -1 | -4% | -7% | ? | -1% | . | . | .
CC(=O)Cc1nsc(Nc2ccc3c(c2)OCCO3)n1 | -2% | 0 | 26% | 94% | ? | 9% | . | . | .
Cc1ccc(NC2=CC(c3ccccc3F)N(c3ccc(C)cc3)C2=O)cc1 (centres undefined) | -15% | . | . | . | 2% | 4% | . | . | .
CCCc1ccc(-c2ccc(/C=C/C(=O)O)cc2)nc1 | 0% | -2 | -2% | ? | 0.037µM* | -3% | 0.27µM* | -4% | 0.058µM*
C=CC(=O)Nc1ccc(Nc2nc(NC3CCC(N(C)C)CC3)nc3c2ncn3C(C)C)cc1 (centres undefined) | 18µM* | 0 | 9% | -91% | 2.6µM* | -3% | 5% | 8.2µM* | 2.6µM*
Cc1cc(C)c(C(N)=O)c(SCC(=O)c2cc(C)n(-c3cc(C)on3)c2C)n1 | -12% | 0 | -2% | -12% | 2.3µM* | 0% | -1% | -8% | ?
O=C(COc1ccc(Cl)cc1Cl)NNC(=S)NCc1ccco1 | 0% | 1 | 3% | 63% | -19% | 5% | . | . | .
CCN(CC)S(=O)(=O)c1ccc2oc(C(=O)Nc3ccc(OC)cc3OC)c(C)c2c1 | -5% | -1 | -15% | -60% | 3.7µM* | 0% | -1% | 5% | 15µM*
C=C1C[C@H]2[C@@H]3C=C(C)C4=CC(=O)CC[C@]4(C)[C@H]3CC[C@]2(C)[C@@]1(OC(C)=O)C(C)=O | -5% | 0 | -9% | -12% | ? | 0% | -1% | -9% | 0.16µM*
O=C(OCC#CCSc1nnc(-c2cccs2)o1)c1ccc(F)cc1 | -3% | . | . | . | 6% | . | . | . | .

From PubChem
